The text below walks through data of ChEMBL document CHEMBL4513216, “Probing the Open Global Health Chemical Diversity Library for Multistage-Active Starting Points for Next-Generation Antimalarials” (ACS Infect Dis, 2020).

Among all 69,000 compounds or so, about 8,600 (12%) showed an effect of 50% or more. Only a selection was taken, and strong results are over-represented in it overall.

This assay deals with Plasmodium berghei. The experiment in a line: Screen against P. berghei liver stage (PbLuc), transformed with Luciferase, at 10uM. It is filed as functional, HepG2. Particulars: tested at 10 uM.
Turning to `Cc1ccc(CN2CCn3c(CNC(=O)c4cccn4C)cnc3C2)s1`, the INHIBITION amounted to 54.7%.

In the case of `CN(Cc1ccccc1Cl)C(C(=O)O)c1ccc(F)c(CO)c1` (centres undefined), the INHIBITION was determined as 63.8%.

On to `Cc1occc1C(=O)NCC(=O)N(C)CCCOc1ccccc1`, for which the INHIBITION was 61%.

Consider `CN(C)CC1CN(Cc2nc(-c3cccnc3)no2)CCO1` (centres undefined), for which the INHIBITION worked out at -50.5%.

As for `COc1cccc(-c2cc(C(=O)Nc3nc[nH]n3)[nH]n2)c1`, the INHIBITION is -43.7%.

For the compound `CC(NC(=O)CSCC(N)=O)c1ccc(Oc2ccccc2)cc1` (centres undefined), the INHIBITION stood at 1.86%.

Regarding `CN1CC(=O)N(c2cccc(F)c2)CC12CCN(Cc1cccnc1)C2` (centres undefined), the INHIBITION is given as 1.58%.

For the compound `Cc1cnn(CC2CCN(CC(O)COc3ccc(F)cc3)CC2)c1` (centres undefined), the INHIBITION came to 56.1%.

In the case of `O=C(CC1[C@H]2CN(C(=O)Cc3ccccn3)C[C@@H]12)Nc1cccnc1` (some centres undefined), the INHIBITION is listed as 39.4%.

For the compound `CS(=O)(=O)c1cncnc1C1CCCN(C(=O)Cc2ccccc2F)C1` (centres undefined), the INHIBITION amounted to 17.985%.

For the compound `COC1CCN(CCNc2ncc(Br)cc2C)CC1`, the INHIBITION is listed as 41.5%.

`CCC(CC)c1cc(CNC(=O)N2CCCC(N(C)C)C2)on1` (centres undefined): the INHIBITION is on record as -34%.

As for `Cc1noc(CCNC(=O)NCc2ccc(N3CCCCC3)cc2)n1`, the INHIBITION is reported as -95.7%.

With `Cc1cc(C2CCCN2Cc2cccc(C(=O)Nc3nccs3)c2)no1` (centres undefined), the INHIBITION came out at -30.7%.

On to `Cc1cnn(C2CN(c3nc(-c4ccncc4)nc4c3CCC4)C2)c1`, for which the INHIBITION came to 44.3%.

On to `N#Cc1c(-c2ccccc2)csc1N`, for which the INHIBITION is 49.7%.

On to `CC(C)(C)c1nc(CN2CCCC(Cn3cncn3)C2)cs1` (centres undefined), for which the INHIBITION was 61.7%.

Turning to `Cn1nnc2c(N3CC(C(=O)NCc4cccs4)C3)ncnc21`, the INHIBITION is listed as -37.2%.

On to `Fc1cnc(N2CCCC3(CN(Cc4cccs4)CCO3)C2)nc1` (centres undefined), for which the INHIBITION is 32.5%.

Take `CC(C)c1cc(C2CCN(C(=O)Cn3cncn3)CC2)[nH]n1`: the INHIBITION is 17%.

In the case of `N#Cc1cccnc1N1CCCN(C(=O)CCn2cncn2)CC1`, the INHIBITION came out at 14.1%.

For `CCC(Oc1ccccc1)c1nn2c(CN(CC)CC)nnc2s1` (centres undefined), the INHIBITION is -31.7%.

In the case of `COCc1ccccc1CNC(=O)CN1CCC2(CCOC2)C1` (centres undefined), the INHIBITION was determined as 68.4%.

Take `CC(=O)c1cccc(OCCCC(=O)N(C)CC(N)=O)c1`: the INHIBITION came to -25.1%.

For the compound `CCn1cnnc1CNC(=O)N(C)C(C)c1cccs1` (centres undefined), the INHIBITION is on record as -41.1%.

Turning to `Cc1ccc(CNC2CC3(CCN(CCO)CC3)c3ccccc32)s1` (centres undefined), the INHIBITION was found to be 60.2%.

As for `CCN1CCCn2c(nc(CNC(=O)c3ccsc3)cc2=O)C1`, the INHIBITION amounted to 58%.

As for `O=C(NCC1CC1)Nc1ccc(OCC(F)(F)F)nc1`, the INHIBITION was found to be 23.73%.

For `Cc1cnc2n(c1=O)C(CC(=O)NCc1ccc(Cl)cc1)CS2` (centres undefined), the INHIBITION was 61.2%.

Consider `Cc1cc(N[C@H]2CCCN(Cc3ccccc3)C2)n2nc(C)cc2n1`, for which the INHIBITION turned out to be 63.7%.

Regarding `Cc1ccc(CN2CCN(Cc3ccncc3)CC2=O)cc1`, the INHIBITION is 50.3%.

Take `COCc1nn(C(C)C)c2c1CCN(Cc1ccc(C)s1)C2`: the INHIBITION turned out to be -6.53%.

On to `CC(NC(=O)NCCCN1CCCC1=O)c1nncn1C` (centres undefined), for which the INHIBITION was determined as -7.31%.

Take `CC(C)c1nncn1CCNC(=O)c1c(O)cc(F)cc1F`: the INHIBITION is reported as 8.86%.

Take `Cc1nc(N(C)C)ncc1C(=O)NCCCn1nccc1C1CC1`: the INHIBITION is recorded as 27.5%.

On to `Cc1nc(N(C)C)ncc1C(=O)N[C@@H]1CCc2ccccc21`, for which the INHIBITION was determined as 27.4%.

In the case of `Cc1ccc(NC(=O)Cn2ncc(SCC(N)=O)c(Cl)c2=O)cc1`, the INHIBITION is on record as 30.5%.

For the compound `CCC[C@@H]1CN(c2ncnc3sccc23)C[C@H]1C(=O)O`, the INHIBITION was -7.98%.

Turning to `FC(F)(F)CCc1ccnc(NC2CCC(n3cnnc3)CC2)n1` (centres undefined), the INHIBITION is 32.3%.

On to `CCc1nnc(NC(=O)c2ccc(C3CCCN3CC(C)C)s2)s1` (centres undefined), for which the INHIBITION is 15.9%.

For `COCCN1C[C@@H]2CC[C@H]1CN(CC(=O)Nc1ccn(C)n1)C2`, the INHIBITION amounted to 21.2%.

Turning to `CC(C)C1CN(C(=O)c2ccncc2)CCS1` (centres undefined), the INHIBITION was 19.6%.

In the case of `CCN1CCN(C(=O)c2scnc2C)CC1`, the INHIBITION is 26.4%.

In the case of `N[C@@H]1c2ccccc2C2(CCN(c3cc(C(F)(F)F)ccn3)CC2)[C@H]1O`, the INHIBITION came out at 58.8%.

Turning to `CN(Cc1ccc(F)cc1)C(=O)Nc1cccnc1N1CCCC1`, the INHIBITION turned out to be -2.33%.

As for `CN(C)CC1(O)CCCN(C(=O)Cn2ccc3ccccc32)CC1` (centres undefined), the INHIBITION came out at 89.9%.

On to `CC(Nc1cccc2c1OCCO2)C(=O)Nc1ccc(S(N)(=O)=O)cc1` (centres undefined), for which the INHIBITION is reported as -24.9%.

For the compound `COc1ccc(-c2cc(C3(O)CCCC3)on2)cc1`, the INHIBITION is -111%.

Take `COCCOC(=O)N1C[C@@H]2CC[C@H]1CN(C1Cc3ccccc3C1)C2`: the INHIBITION is -55%.

Consider `Cn1ncc2ccc(C3CCCN(C(=O)Cc4cccs4)C3)nc21` (centres undefined), for which the INHIBITION was 58.5%.

On to `Cc1occc1CNC(=O)C1(C)CCCN1C(=O)c1ccccc1` (centres undefined), for which the INHIBITION was determined as 28.7%.

Turning to `COC(=O)c1ccc(N2CCN(C(=O)c3cc(C)no3)C(C)C2)cc1` (centres undefined), the INHIBITION is reported as -11.4%.

Take `Cc1nn(C)c2ncc(S(=O)(=O)N3CCCC(C)CC3)cc12` (centres undefined): the INHIBITION is 45.1%.

`COCc1ccc(C(=O)N(CCC#N)Cc2ccccn2)cc1`: the INHIBITION was 44%.
